“And” between values parts separate entries of the source, which are not always exact repeats. Equal entries are not always repeated. Screen size: about 5,500 compounds; about 2,000 (36%) were called active. Not shown: some 18% with an inconclusive outcome. Cut-off read from the data, not from the text of the source: active = normalized growth mostly below about 0.91 (no sharp cut-off); inconclusive = no clear call, values can overlap the other calls; inactive = mostly above about 0.92. Some of the results follow.
Experiment: chemical genetic growth profiling, strain panel (AID 1159580);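 note: tested at 20 µM; growth read once vehicle control cultures reached saturation at 30 °C; 1 = growth at the plate median or of vehicle wells; lower values mean less growth of the strain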
Conditions: S. cerevisiae deletion strains, growth OD

Measured: normalized growth

COc1cc2c(cc1O)CCNC2C (stereo not drawn)
inactive: locus YAL021C, strain ccr4, hits give low values 1.01 | locus YAL026C, strain drs2, hits give low values 1 | locus YAL030W, strain snc1, hits give low values 0.993 | locus YBL061C, strain skt5, hits give low values 1 | locus YBR009C, strain hhf1, hits give low values 1 | locus YBR021W, strain FUR4, hits give low values 1.01 | locus YBR023C, strain chs3, hits give low values 0.999 | locus YBR171W, strain sec66, hits give low values 0.982 | locus YBR229C, strain ROT2, hits give low values 0.993 | locus YBR231C, strain swc5, hits give low values 0.984 | locus YBR279W, strain paf1, hits give low values 0.996 | locus YCL011C, strain gbp2, hits give low values 0.992 | locus YCL016C, strain dcc1, hits give low values 1.01 | locus YCL029C, strain bik1, hits give low values 0.968 | locus YCL061C, strain MRC1, hits give low values 0.989 | locus YCL069W, strain vba3, hits give low values 0.996 | locus YCR088W, strain abp1, hits give low values 0.975 | locus YDL005C, strain med2, hits give low values 0.978 | locus YDL035C, strain GPR1, hits give low values 1.03 | locus YDL040C, strain nat1, hits give low values 0.991 | locus YDL074C, strain BRE1, hits give low values 1 | locus YDL101C, strain DUN1, hits give low values 0.989 | locus YDL134C, strain PPH21, hits give low values 1 | locus YDL185W, strain tfp1, hits give low values 0.981 | locus YDL192W, strain arf1, hits give low values 0.976 | locus YDR001C, strain nth1, hits give low values 0.999 | locus YDR069C, strain doa4, hits give low values 0.975 | locus YDR101C, strain arx1, hits give low values 0.963 | locus YDR137W, strain rgp1, hits give low values 0.99 | locus YDR150W, strain NUM1, hits give low values 0.996 | locus YDR159W, strain sac3, hits give low values 1.01 | locus YDR162C, strain NBP2, hits give low values 1.01 | locus YDR195W, strain ref2 0.94 | locus YDR297W, strain sur2, hits give low values 0.993 | locus YDR318W, strain mcm21, hits give low values 0.982 | locus YDR334W, strain swr1, hits give low values 0.99 | locus YDR335W, strain msn5, hits give low values 0.983 | locus YDR388W, hits give low values 0.98 | locus YDR392W, strain spt3, hits give low values 1.03 | locus YDR502C, strain sam2, hits give low values 0.982 | locus YEL003W, strain gim4, hits give low values 0.999 | locus YEL037C, strain rad23, hits give low values 1 | locus YEL061C, strain CIN8 (second series), hits give low values 0.99 | locus YEL061C, strain CIN8, hits give low values 0.996 | locus YER015W, strain faa2, hits give low values 0.995 | locus YER016W, strain bim1, hits give low values 1.01 | locus YER110C, hits give low values 0.965 | locus YER111C, strain swi4, hits give low values 0.975 | locus YER155C, strain BEM2 (second series), hits give low values 0.94 | locus YER155C, strain BEM2, hits give low values 0.98 | locus YER167W, strain BCK2, hits give low values 1.01 | locus YFR010W, strain ubp6, hits give low values 0.978 | locus YGL078C, strain dbp3, hits give low values 0.984 | locus YGL086W, strain mad1, hits give low values 0.968 | locus YGL167C, strain pmr1, hits give low values 0.993 | locus YGL173C, strain kem1, hits give low values 1 | locus YGL227W, strain vid30, hits give low values 0.993 | locus YGL240W, strain doc1, hits give low values 0.971 | locus YGL248W, strain PDE1, hits give low values 0.988 | locus YGL253W, strain hxk2, hits give low values 1 | locus YGR135W, strain pre9, hits give low values 0.977 | locus YGR252W, strain gcn5, hits give low values 0.983 | locus YHR013C, strain ard1, hits give low values 0.99 | locus YHR027C, strain rpn1, hits give low values 1 | locus YHR030C, strain SLT2, hits give low values 0.993 and 1.05 | locus YHR079C, strain IRE1 (second series), hits give low values 0.979 | locus YHR079C, strain IRE1, hits give low values 1.05 | locus YHR094C, strain hxt1, hits give low values 0.971 | locus YHR129C, strain ARP1, hits give low values 0.992 | locus YHR142W, strain chs7, hits give low values 1.01 | locus YHR200W, strain rpn10, hits give low values 1 | locus YIL066C, strain RNR3, hits give low values 1.01 | locus YIL073C, strain SPO22, hits give low values 0.963 | locus YIL125W, strain kgd1, hits give low values 0.981 | locus YIR030C, strain dcg1, hits give low values 0.978 | locus YJL092W, strain hpr5, hits give low values 0.991 | locus YJL095W, strain BCK1 (second series), hits give low values 0.978 | locus YJL095W, strain BCK1, hits give low values 0.984 and 1.01 | locus YJL115W, strain asf1, hits give low values 0.988 | locus YJL129C, strain trk1, hits give low values 0.99 | locus YJL134W, strain LCB3, hits give low values 0.995 | locus YJL154C, strain vps35, hits give low values 0.994 | locus YJL164C, strain tpk1, hits give low values 1 | locus YJL166W, strain qcr8, hits give low values 0.987 | locus YJL168C, strain set2, hits give low values 0.973 | locus YJL187C, strain SWE1 (second series), hits give low values 0.992 | locus YJR043C, strain POL32, hits give low values 1.05 | locus YJR066W, strain TOR1, hits give low values 0.982 | locus YKL009W, strain mrt4, hits give low values 0.961 | locus YKL068W, hits give low values 0.987 | locus YKL085W, strain MDH1 (second series), hits give low values 0.982 | locus YKL085W, strain MDH1, hits give low values 0.982 | locus YKL160W, strain elf1, hits give low values 0.994 | locus YKR001C, strain vps1, hits give low values 0.958 | locus YKR026C, strain gcn3, hits give low values 0.989 | locus YKR091W, strain srl3, hits give low values 0.991 | locus YLL001W, strain dnm1, hits give low values 0.982 | locus YLL026W, hits give low values 0.987 | locus YLL041C, strain sdh2, hits give low values 0.992 | locus YLR027C, strain aat2, hits give low values 0.98 | locus YLR039C, strain RIC1, hits give low values 1.02 | locus YLR058C, strain SHM2, hits give low values 0.995 | locus YLR102C, strain apc9, hits give low values 0.974 | locus YLR113W, strain HOG1, hits give low values 0.977 | locus YLR221C, strain rsa3, hits give low values 0.996 | locus YLR258W, strain gsy2, hits give low values 0.998 | locus YLR262C, strain YPT6 (second series), hits give low values 0.994 | locus YLR262C, strain YPT6, hits give low values 1.05 | locus YLR268W, strain sec22, hits give low values 0.965 | locus YLR320W, strain mms22, hits give low values 0.994 | locus YLR330W, strain CHS5, hits give low values 1 | locus YLR342W, strain FKS1 (second series), hits give low values 1.03 | locus YLR342W, strain FKS1, hits give low values 0.987 | locus YLR357W, strain rsc2, hits give low values 0.979 | locus YLR370C, strain arc18, hits give low values 0.988 | locus YLR371W, strain rom2, hits give low values 0.967 | locus YLR384C, strain iki3, hits give low values 0.985 | locus YLR418C, strain cdc73, hits give low values 0.973 | locus YML016C, strain PPZ1, hits give low values 0.991 | locus YML032C, strain rad52, hits give low values 0.99 | locus YML120C, strain ndi1, hits give low values 0.991 | locus YML124C, strain tub3, hits give low values 0.984 | locus YMR058W, strain fet3, hits give low values 0.991 | locus YMR078C, strain ctf18, hits give low values 0.977 | locus YMR125W, strain sto1, hits give low values 1 | locus YMR129W, hits give low values 0.996 | locus YMR205C, strain PFK2, hits give low values 0.991 | locus YMR223W, strain ubp8, hits give low values 0.985 | locus YMR231W, strain pep5, hits give low values 0.984 | locus YMR307W, strain GAS1, hits give low values 1.08 | locus YNL067W, strain RPL9B, hits give low values 0.988 | locus YNL071W, strain lat1, hits give low values 0.988 | locus YNL128W, strain TEP1, hits give low values 0.992 | locus YNL153C, strain GIM3, hits give low values 0.988 | locus YNL183C, strain NPR1, hits give low values 0.974 | locus YNL209W, strain ssb2, hits give low values 0.997 | locus YNL233W, strain BNI4, hits give low values 0.982 | locus YNL248C, strain rpa49, hits give low values 0.997 | locus YNL250W, strain rad50, hits give low values 0.99 | locus YNL271C, strain bni1, hits give low values 0.975 | locus YNL298W, strain CLA4, hits give low values 0.989 | locus YNL307C, strain MCK1, hits give low values 0.969 | locus YNL322C, strain KRE1 (second series), hits give low values 0.98 | locus YNR049C, strain mso1, hits give low values 0.987 | locus YNR052C, strain pop2, hits give low values 0.973 | locus YOL012C, strain htz1 0.945 | locus YOL147C, strain pex11, hits give low values 0.979 | locus YOR001W, strain rrp6, hits give low values 0.958 | locus YOR061W, strain CKA2, hits give low values 0.997 | locus YOR069W, strain VPS5, hits give low values 0.987 | locus YOR070C, strain gyp1, hits give low values 0.999 | locus YOR080W, strain dia2, hits give low values 0.987 | locus YOR083W, strain WHI5, hits give low values 0.988 | locus YOR106W, strain vam3, hits give low values 0.989 | locus YOR136W, strain idh2, hits give low values 0.964 | locus YOR144C, strain elg1, hits give low values 0.983 | locus YOR184W, strain ser1, hits give low values 0.988 | locus YOR231W, strain MKK1, hits give low values 1 | locus YOR265W, strain rbl2, hits give low values 0.984 | locus YOR270C, strain vph1, hits give low values 1.02 | locus YOR290C, strain snf2, hits give low values 0.999 | locus YOR316C, strain cot1, hits give low values 0.981 | locus YPL051W, strain arl3, hits give low values 0.985 | locus YPL055C, strain LGE1, hits give low values 1 | locus YPL078C, strain atp4, hits give low values 0.989 | locus YPL106C, strain sse1, hits give low values 0.991 | locus YPL240C, strain hsp82, hits give low values 1 | locus YPL256C, strain CLN2, hits give low values 1.06 | locus YPR119W, strain clb2, hits give low values 0.978 | locus YPR141C, strain kar3, hits give low values 0.968 | locus YPR163C, strain tif3, hits give low values 0.979 | locus YPR167C, strain met16, hits give low values 0.974 | strain wtn01, hits give low values 0.952

Reference: PubChem BioAssay AID1159580 (chemical genetic matrix, 2015)
